Hit rate of the full screen: of about 5,500 compounds, about 2,000 (36%) were called active. Another 18% or so got no clear call; they are omitted. Rule as the data show it: active = normalized growth mostly below about 0.91 (no sharp cut-off); inconclusive = no clear call, values can overlap the other calls; inactive = mostly above about 0.92. Some of the results follow.
Test: chemical genetic growth profiling, strain panel (AID 1159580);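 also: tested at 20 µM; growth read once vehicle control cultures reached saturation at 30 °C; 1 = growth at the plate median or of vehicle wells; lower values mean less growth of the strain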
Settings: growth OD

Measured: normalized growth

CC(C)=CCCC1(C)C=Cc2c(O)c3c(c(CC=C(C)C)c2O1)OC12C(=CC4CC1C(C)(C)OC2(C/C=C(/C)C(=O)O)C4=O)C3=O (stereo not drawn)
inactive: S. cerevisiae deletion strains, locus YJR066W, strain TOR1, stronger effect = lower value 0.825 | S. cerevisiae deletion strains, locus YKL009W, strain mrt4, stronger effect = lower value 0.965 | S. cerevisiae deletion strains, locus YKL068W, stronger effect = lower value 0.943 | S. cerevisiae deletion strains, locus YKR026C, strain gcn3, stronger effect = lower value 0.973 | S. cerevisiae deletion strains, locus YKR091W, strain srl3, stronger effect = lower value 0.96 | S. cerevisiae deletion strains, locus YLL041C, strain sdh2, stronger effect = lower value 0.958 | S. cerevisiae deletion strains, locus YLR039C, strain RIC1, stronger effect = lower value 0.873 | S. cerevisiae deletion strains, locus YLR102C, strain apc9, stronger effect = lower value 0.97 | S. cerevisiae deletion strains, locus YLR262C, strain YPT6, stronger effect = lower value 0.783 | S. cerevisiae deletion strains, locus YLR357W, strain rsc2, stronger effect = lower value 1.02 | S. cerevisiae deletion strains, locus YLR370C, strain arc18, stronger effect = lower value 0.984 | S. cerevisiae deletion strains, locus YLR371W, strain rom2, stronger effect = lower value 0.955 | S. cerevisiae deletion strains, locus YLR384C, strain iki3, stronger effect = lower value 0.989 | S. cerevisiae deletion strains, locus YML016C, strain PPZ1, stronger effect = lower value 0.963 | S. cerevisiae deletion strains, locus YML124C, strain tub3, stronger effect = lower value 0.979 | S. cerevisiae deletion strains, locus YMR078C, strain ctf18, stronger effect = lower value 0.98 | S. cerevisiae deletion strains, locus YMR125W, strain sto1, stronger effect = lower value 0.938 | S. cerevisiae deletion strains, locus YMR129W, stronger effect = lower value 0.951 | S. cerevisiae deletion strains, locus YMR263W, strain SAP30, stronger effect = lower value 0.947 | S. cerevisiae deletion strains, locus YNL067W, strain RPL9B, stronger effect = lower value 0.93 | S. cerevisiae deletion strains, locus YNL153C, strain GIM3, stronger effect = lower value 0.923 | S. cerevisiae deletion strains, locus YNL248C, strain rpa49, stronger effect = lower value 0.976 | S. cerevisiae deletion strains, locus YNL250W, strain rad50, stronger effect = lower value 0.952 | S. cerevisiae deletion strains, locus YNL271C, strain bni1, stronger effect = lower value 0.981 | S. cerevisiae deletion strains, locus YNL298W, strain CLA4, stronger effect = lower value 0.976 | S. cerevisiae deletion strains, locus YNL322C, strain KRE1 (second series), stronger effect = lower value 0.964 | S. cerevisiae deletion strains, locus YNR049C, strain mso1, stronger effect = lower value 0.978 | S. cerevisiae deletion strains, locus YNR052C, strain pop2, stronger effect = lower value 0.928 | S. cerevisiae deletion strains, locus YOL012C, strain htz1 0.349 | S. cerevisiae deletion strains, locus YOR001W, strain rrp6, stronger effect = lower value 0.918 | S. cerevisiae deletion strains, locus YOR069W, strain VPS5, stronger effect = lower value 0.975 | S. cerevisiae deletion strains, locus YOR080W, strain dia2, stronger effect = lower value 0.982 | S. cerevisiae deletion strains, locus YOR136W, strain idh2, stronger effect = lower value 0.958 | S. cerevisiae deletion strains, locus YOR144C, strain elg1, stronger effect = lower value 0.946 | S. cerevisiae deletion strains, locus YOR231W, strain MKK1, stronger effect = lower value 0.884 | S. cerevisiae deletion strains, locus YOR316C, strain cot1, stronger effect = lower value 0.97 | S. cerevisiae deletion strains, locus YPL106C, strain sse1, stronger effect = lower value 1.01 | S. cerevisiae deletion strains, locus YPR119W, strain clb2, stronger effect = lower value 0.988 | S. cerevisiae deletion strains, locus YPR141C, strain kar3, stronger effect = lower value 0.982
active: S. cerevisiae deletion strains, locus YJL187C, strain SWE1, stronger effect = lower value 0.851 | S. cerevisiae deletion strains, locus YJR043C, strain POL32, stronger effect = lower value 0.821 | S. cerevisiae deletion strains, locus YKL085W, strain MDH1 (second series), stronger effect = lower value 0.925 | S. cerevisiae deletion strains, locus YKL085W, strain MDH1, stronger effect = lower value 0.925 | S. cerevisiae deletion strains, locus YKL160W, strain elf1, stronger effect = lower value 0.842 | S. cerevisiae deletion strains, locus YKR001C, strain vps1, stronger effect = lower value 0.628 | S. cerevisiae deletion strains, locus YLL001W, strain dnm1, stronger effect = lower value 0.881 | S. cerevisiae deletion strains, locus YLL026W, stronger effect = lower value 0.888 | S. cerevisiae deletion strains, locus YLR027C, strain aat2, stronger effect = lower value 0.827 | S. cerevisiae deletion strains, locus YLR058C, strain SHM2, stronger effect = lower value 0.884 | S. cerevisiae deletion strains, locus YLR113W, strain HOG1, stronger effect = lower value 0.685 | S. cerevisiae deletion strains, locus YLR221C, strain rsa3, stronger effect = lower value 0.871 | S. cerevisiae deletion strains, locus YLR258W, strain gsy2, stronger effect = lower value 0.861 | S. cerevisiae deletion strains, locus YLR262C, strain YPT6 (second series), stronger effect = lower value 0.685 | S. cerevisiae deletion strains, locus YLR268W, strain sec22, stronger effect = lower value 0.84 | S. cerevisiae deletion strains, locus YLR320W, strain mms22, stronger effect = lower value 0.732 | S. cerevisiae deletion strains, locus YLR330W, strain CHS5, stronger effect = lower value 0.756 | S. cerevisiae deletion strains, locus YLR342W, strain FKS1 (second series), stronger effect = lower value 0.703 | S. cerevisiae deletion strains, locus YLR342W, strain FKS1, stronger effect = lower value 0.854 | S. cerevisiae deletion strains, locus YLR418C, strain cdc73, stronger effect = lower value 0.487 | S. cerevisiae deletion strains, locus YML032C, strain rad52, stronger effect = lower value 0.879 | S. cerevisiae deletion strains, locus YML120C, strain ndi1, stronger effect = lower value 0.855 | S. cerevisiae deletion strains, locus YMR058W, strain fet3, stronger effect = lower value 0.507 | S. cerevisiae deletion strains, locus YMR205C, strain PFK2, stronger effect = lower value 0.623 | S. cerevisiae deletion strains, locus YMR223W, strain ubp8, stronger effect = lower value 0.853 | S. cerevisiae deletion strains, locus YMR231W, strain pep5, stronger effect = lower value 0.911 | S. cerevisiae deletion strains, locus YMR307W, strain GAS1, stronger effect = lower value 0.571 | S. cerevisiae deletion strains, locus YNL071W, strain lat1, stronger effect = lower value 0.324 | S. cerevisiae deletion strains, locus YNL183C, strain NPR1, stronger effect = lower value 0.8 | S. cerevisiae deletion strains, locus YNL209W, strain ssb2, stronger effect = lower value 0.76 | S. cerevisiae deletion strains, locus YNL233W, strain BNI4, stronger effect = lower value 0.772 | S. cerevisiae deletion strains, locus YNL307C, strain MCK1, stronger effect = lower value 0.382 | S. cerevisiae deletion strains, locus YOL147C, strain pex11, stronger effect = lower value 0.929 | S. cerevisiae deletion strains, locus YOR061W, strain CKA2, stronger effect = lower value 0.785 | S. cerevisiae deletion strains, locus YOR070C, strain gyp1, stronger effect = lower value 0.796 | S. cerevisiae deletion strains, locus YOR083W, strain WHI5, stronger effect = lower value 0.842 | S. cerevisiae deletion strains, locus YOR106W, strain vam3, stronger effect = lower value 0.662 | S. cerevisiae deletion strains, locus YOR184W, strain ser1, stronger effect = lower value 0.64 | S. cerevisiae deletion strains, locus YOR265W, strain rbl2, stronger effect = lower value 0.886 | S. cerevisiae deletion strains, locus YOR270C, strain vph1, stronger effect = lower value 0.632 | S. cerevisiae deletion strains, locus YOR290C, strain snf2, stronger effect = lower value 0.836 | S. cerevisiae deletion strains, locus YPL051W, strain arl3, stronger effect = lower value 0.764 | S. cerevisiae deletion strains, locus YPL078C, strain atp4, stronger effect = lower value 0.885 | S. cerevisiae deletion strains, locus YPL240C, strain hsp82, stronger effect = lower value 0.908 | S. cerevisiae deletion strains, locus YPL256C, strain CLN2, stronger effect = lower value 0.816 | S. cerevisiae deletion strains, locus YPR163C, strain tif3, stronger effect = lower value 0.9 | S. cerevisiae deletion strains, locus YPR167C, strain met16, stronger effect = lower value 0.91 | S. cerevisiae deletion strains, strain wtn01, stronger effect = lower value 0.868 | S. cerevisiae strains, strain wild type, stronger effect = lower value 0.78
